High-throughput results from PubChem.
Only some compounds are listed: those with a hit (about 7.4% of all), similar ones and a draw of the others.
FLuc modulator – inhibits or activates purified firefly luciferase, miR-21 counter-screen | purified FLuc, Km substrates, luminescence inhibition | P08659 | 360,000 tested, 6.9% active | Potency, µM (series often up to 57.5 µM), for the others: top-dose activity change, negative = inhibition, most hits filed as inhibitors;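 further: plate controls were vehicle for no effect and reference inhibitor for full effect; nearly all actives have a fitted effect of over 55% in size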
Target sequence (P08659 whole entry, looked up): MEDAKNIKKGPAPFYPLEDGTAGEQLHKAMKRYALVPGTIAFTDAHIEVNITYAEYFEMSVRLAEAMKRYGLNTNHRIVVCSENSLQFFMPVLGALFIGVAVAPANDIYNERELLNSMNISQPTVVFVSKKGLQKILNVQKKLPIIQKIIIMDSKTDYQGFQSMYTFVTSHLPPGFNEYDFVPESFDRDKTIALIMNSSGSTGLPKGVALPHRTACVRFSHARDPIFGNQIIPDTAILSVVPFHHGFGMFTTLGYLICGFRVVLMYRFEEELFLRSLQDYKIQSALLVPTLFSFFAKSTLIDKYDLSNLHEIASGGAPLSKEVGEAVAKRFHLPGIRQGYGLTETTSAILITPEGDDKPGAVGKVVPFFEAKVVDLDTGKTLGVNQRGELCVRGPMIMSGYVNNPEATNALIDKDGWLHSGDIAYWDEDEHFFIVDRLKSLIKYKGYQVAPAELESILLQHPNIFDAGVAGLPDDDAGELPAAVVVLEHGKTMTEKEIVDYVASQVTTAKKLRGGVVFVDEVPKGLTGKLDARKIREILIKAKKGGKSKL
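Biochemical qHTS of compounds, final roughly 60 µM downward over six points, against 10 nM purified firefly luciferase using Km concentrations of substrates (10 uM D-luciferin, 10 uM ATP) in Tris acetate pH 7.5 buffer; luminescence output.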
SMN2 splice enh – enhancers of SMN2 splice variant expression. Potency, µM (highest dose often 46.1 µM), for the others: top-dose activity change, positive = activation, actives largely listed as activators. 210,000 tested, 2.8% active. HEK293 SMN2-luciferase splicing reporter, luminescence, 30-36 h; further: % of control where 0% means no effect; nearly all actives have a fitted effect of over 55% in size
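HEK293 cells carry an SMN2 […]–luciferase reporter in which exon 7 inclusion puts luciferase in frame. Cells were plated 10-12 h before compound addition, then incubated 30-36 h at 37C. ONE-Glo luminescence was read; sodium butyrate at 4.5 mM final served as control.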
ELG1 genotoxic – inducers of genotoxicity in HEK293T ELG1-luciferase cells. HEK293T ELG1-luciferase reporter, luminescence, 16 h. Potency, µM (highest dose often 46 µM), inactives show at the top dose activity change, positive = activation, actives largely listed as activators. 330,000 tested, 1.3% active. AID 504466; further: % of control where 0% means no effect; nearly all actives have a fitted effect of over 60% in size
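DMSO vehicle served as control against compound-treated ELG1-luciferase HEK293T cells; exposure lasted 16 hr at 37 °C and 5% CO2, followed by ONE-Glo luminescence detection after 30 min.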
NPC1 promoter act – activates the NPC1 promoter; Potency, µM (titrated, usually from 9.22 µM), for inactives: at the top dose activation, actives largely listed as activators; 320,000 tested, 2.4% active; Huh7 NPC1 promoter luciferase reporter, 24 h; further: % of control where 0% means no effect; nearly all actives have a fitted effect of over 60% in size
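Luminescence from an NPC1 promoter-driven luciferase reporter in stably transfected Huh7 cells was measured after 24 h compound treatment at 37 °C, followed by 10 min ambient incubation with luciferase detection reagent.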
Rab9 promoter act – Rab9 promoter activation; Huh7 Rab9 promoter-luciferase reporter, luminescence, 24 h; AID 485297; Potency, µM (top dose mostly 9.22 µM), for the others: top-dose activation, negative = inhibition, actives largely listed as activators; 320,000 tested, 2.8% active; further: % of control where 0% means no effect; nearly all actives have a fitted effect of over 60% in size
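Luminescence read-out: Huh7 cells stably expressing Rab9-luciferase, treated 24 h with compound at 37 °C, then lysed with luciferase reagent for 10 min at ambient before reading.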
Starred values were filed as active, the others as inactive; ? = inconclusive; . = no result shown; [ ] = another dose, or the depositor's remark. The call rests on the fitted dose curve; in most records, active means well fitted curve in the direction sought with a large enough effect; inconclusive means small, poorly fitted or top-dose-only effect, or another doubt; inactive means no such curve, though single readings can be large; an effect the other way counts as inactive or inconclusive. Potency means the concentration at half of the fitted maximal effect.

SMILES	FLuc modulator	SMN2 splice enh	ELG1 genotoxic	NPC1 promoter act	Rab9 promoter act
CCn1cc2nc(SCc3cc(C)ccc3C)n(CCc3ccccc3)c(=O)c2n1	4.7%	.	.	.	.
COc1ccc(-c2cc(C(F)(F)F)n3nc(C(=O)Nc4ccccc4SC)cc3n2)cc1OC	3.8%	4.2%	.	.	.
O=C(NCCc1ccc(Cl)cc1)c1ccc2nc[nH]c2c1	?	26.4%	2.3%	16.9%	21.5%
O=C(NC1=NCCS1)c1sc2ccccc2c1Cl	2.13µM*	12.6µM*	2.91µM*	1.26µM*	1.12µM*
O=C(Cn1c(=O)n(Cc2ccco2)c(=O)c2sc3ccccc3c21)Nc1ccccc1C(F)(F)F	-2.3%	-18.3%	.	.	.
COc1ccccc1Nc1nc(-c2ccccc2)c(CC(=O)O)s1	16.9µM*	11.7%	.	.	.
COc1cccc(/C=C/C(=O)OCC(=O)Nc2ccc(Cl)c(S(=O)(=O)N(C)C)c2)c1	10.7µM*	-1.4%	0.3%	-0.5%	-5.4%
O=C(NCCOc1ccccc1)C1CCCCC1	?	20µM*	?	?	3.16µM*
COc1ccc(NC(=O)c2oc3ccc4c(c3c2C)C(=O)CC(C)(C)O4)cc1OC	0.426µM*	.	.	.	.
CN1CCN(CCc2nc3cc(NC(=O)c4ccco4)ccc3n2C)CC1	4.1%	.	2.2%	-2.7%	1.3%
CN(C(=O)c1ccncc1)c1nnc(-c2ccccn2)s1	16.9µM*	?	?	23.1%	?
Nc1ccc(-c2cnc(-c3ccc(N)cc3)nc2)cc1	3.38µM*	3.55µM*	?	1.12µM*	1.58µM*
Nc1ccccc1-c1nc2ccccc2c(=O)o1	10.7µM*	.	0.9%	7.9%	17.4%
Clc1ccc2c(c1)-c1c(cnc3cc(-c4ccccc4)nn13)CO2	-3.2%	2.2%	.	.	.
Cc1cc2c(cc1Cl)N(C(=O)Nc1ccc(Oc3cccnc3C)nc1)CC2	.	.	.	-33.2%[46.1 µM]	-31.0%[46.1 µM]
Clc1cccc(OCc2nc(-c3ccncc3)no2)c1	-18.7%	14.6%	11.4%	6.7%	23.3%
COC(=O)c1ccccc1NC(=O)CSc1cc(-c2ccccc2)nc(C)n1	2.9%	.	.	.	.
CCCCCOc1ccccc1CN1C(=O)C(=O)c2cc(C)ccc21	-17.3%	2.8%	.	.	.
Cc1ccc(-c2nc3cc(N)ccc3o2)cc1	0.601µM*	0.708µM*	0.326µM*	0.447µM*	0.447µM*
Clc1ncnc2c1oc1ccccc12	9.53µM*	12.6µM*	?	1.3%	-1.2%
COc1ccc(OC)c(CCNC(=O)Cn2nc(C)n3c(cc4sccc43)c2=O)c1	0.5%	-0.7%	.	.	.
CCn1c(/C=C/c2cc[n+](C)cc2)nc2ccccc21	1.7%	.	-4.0%	8.3%	4.6%
Cn1cc(CNC(=O)c2cc(-c3ccccc3)nc3ccc(Br)cc23)cn1	5.36µM*	18.7%	-1.5%	-0.1%	1.7%
CCOc1ccccc1CNC(=O)CCC(=O)N1CCSc2ccccc21	-8.5%	.	.	.	.
O=C(OCC(=O)C12CC3CC(CC(C3)C1)C2)c1cccnc1Cl	16.9µM*	-4.0%	0.0%	-4.9%	-1.2%
SMILES	FLuc modulator	SMN2 splice enh	ELG1 genotoxic	NPC1 promoter act	Rab9 promoter act
CCOc1ccc(C(=O)N/N=C/c2ccc(SC)cc2)cc1	-8.0%	?	7.3%	2.4%	-4.2%
Oc1ccc(-c2cn3ccccc3n2)cc1O	12µM*	.	13µM*	26.9%	?
COc1ccc(-n2nc([N+](=O)[O-])c(=NCc3ccco3)n2O)cc1	?	.	?	3.55µM*	1.41µM*
Cc1cccc(C)c1OCc1cc(C(=O)N2CCN(c3ccc(F)cc3)CC2)no1	3.38µM*	.	?	0.631µM*	1.12µM*
COc1ccccc1N1CCN(C(=O)/C=C/c2ccccc2)CC1	1.3%	12.3%	2.5%	7.7%	-1.4%
O=[N+]([O-])c1cccc(-c2nnc(-c3ccccc3)o2)c1	15.1µM*	20µM*	?	2.82µM*	2.24µM*
CCOC(=O)C1(Cc2cccc(OC)c2)CCCN(C(=O)CCN2CCCO2)C1 (stereo not drawn)	15.1µM*	.	23.1µM*	3.55µM*	3.16µM*
CCc1ccc(OCC(=O)N(Cc2ccc(C(C)C)cc2)C2CCS(=O)(=O)C2)cc1 (stereo not drawn)	1.2%	-12.0%	.	.	.
CCC(c1nnc(SCc2nc3ccccc3s2)n1Cc1ccccc1)N(C)C (stereo not drawn)	16.9µM*	-13.6%	?	0.4%	13.2%
CCOC(=O)N1CCN(C(=O)Cn2nc(C)n3nc(-c4ccc(CC)cc4)cc3c2=O)CC1	4.78µM*	.	14.1%	5.6%	5.8%
COc1ccc2nc(/C=N/NC(=O)[C@H](C)NC(=O)OC(C)(C)C)ccc2c1	5.36µM*	?	?	11.6%	16.8%
COC(=O)c1sccc1NC(=O)Nc1cc(OC)ccc1OC	-0.5%	.	3.4%	0.3%	5.3%
CCOc1ccc(-c2cc(C(=O)OC)[nH]n2)cc1	9.53µM*	.	?	3.16µM*	2.24µM*
COc1ccc(NC(=O)C2C3C=CC(C3)C2C(=O)O)cc1 (stereo not drawn)	-1.6%	.	-2.2%	1.2%	0.4%
Clc1ccc(-n2nnc(-c3cccnc3)n2)cc1Cl	?	.	?	3.98µM*	3.16µM*
O=C(COc1ccccc1[N+](=O)[O-])N/N=C/c1cccc(OC(=O)c2ccc3c(c2)OCO3)c1	-13.7%	?	?	4.8%	1.0%
Cc1ccc(OCc2cc(=O)n3ccsc3n2)c(NC(=O)c2ccco2)c1	-4.0%	.	.	.	.
c1ccc(-c2nc(-c3ccco3)cs2)nc1	15.1µM*	0.5%	?	25.9%	3.55µM*
O=C(Nc1ccccc1)Nc1ccc2ccccc2c1	?	.	14.1%	2.51µM*	3.55µM*
Cc1ccc(NC(=O)CSc2nnc(NC(=O)c3ccc(S(=O)(=O)N4CCOCC4)cc3)s2)cc1	2.69µM*	?	12.3%	3.5%	19.0%
Nc1ncnc2c1ncn2[C@H]1O[C@@H](CSCC[C@@H](N)C(=O)O)[C@H](O)[C@@H]1O	.	-2.1%	.	.	.
COc1ccc(S(=O)(=O)N2CCC(Oc3ccc(-n4cnnn4)cc3)CC2)cc1OC	-6.0%	-20.4%	.	.	.
Cc1c(O)cc2c(c1O)C(=O)CC(c1ccccc1)O2 (stereo not drawn)	-18.9%	.	3.3%	1.2%	-1.6%
CC(C)Cc1nn2cc(-c3cccc(Br)c3)nc2s1	0.426µM*	-1.5%	.	.	.
